Measured values reported in PubChem BioAssay.
The other results are listed elsewhere or left out. The source made the active and inactive calls.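 How the source made its calls, unless noted: active means mean inhibition above about 50% in the one-dose retest (limit read from the data); inactive means the rest.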

Columns and labels:
[1] = biological target: Sentrin-specific protease 8 (Homo sapiens) (UniProt Q96LD8); test: SENP8 protease inhibitors, retest, confirmation, biochemical, luminescence, single concentration (AID 488912;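 active means mean inhibition across replicates above about 50%, limit read from the data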); conditions: Recombinant SENP8, Z-RLRGG-aminoluciferin luminescence, 60 min; at 12.5 µM; stronger effect = higher value
[2] = biological target: Sentrin-specific protease 6 (Homo sapiens) (UniProt Q9GZR1); test: SENP6 protease inhibitors, confirmation, biochemical, luminescence, single concentration (AID 488915); conditions: recombinant SENP6, Z-RLRGG-aminoluciferin luminescence; at 12.5 µM; stronger effect = higher value
[3] = biological target: Sentrin-specific protease 7 (Homo sapiens) (UniProt Q9BQF6); test: SENP7 protease inhibitors, retest, confirmation, biochemical, luminescence, single concentration (AID 488917); conditions: recombinant SENP7, Z-RLRGG-aminoluciferin luminescence, 40 min; at 12.5 µM; stronger effect = higher value
Caspase-3 (Homo sapiens) = Caspase-3 (Homo sapiens) (UniProt P42574); test: caspase-3 protease inhibitors, confirmation, selectivity assay for SENP inhibitor project, biochemical, single concentration (AID 488918;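 active means mean inhibition above about 50%, limit read from the data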;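 further: plate controls were enzyme with DMSO for no effect and wells without caspase-3 for full effect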); conditions: purified caspase-3, Z-DEVD-aminoluciferin luminescence, 60 min; at 12.5 µM; stronger effect = higher value
[4] = luciferase luminescence interference by compounds, confirmation, artefact control for SENP inhibitor project, biochemical, single concentration, SENP8 reaction pre-completed (AID 488919;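 active means mean inhibition above about 50% when retested at one dose, limit read from the data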;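 further: plate controls were DMSO wells with completed reaction for no effect and substrate without enzyme for full effect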); conditions: Pre-incubated SENP8/Z-RLRGG-aminoluciferin, at 12.5 µM, stronger effect = higher value

Measured: inhibition

Chain of Sentrin-specific protease 6 (Homo sapiens) (Q9GZR1 628-1112 limits assumed): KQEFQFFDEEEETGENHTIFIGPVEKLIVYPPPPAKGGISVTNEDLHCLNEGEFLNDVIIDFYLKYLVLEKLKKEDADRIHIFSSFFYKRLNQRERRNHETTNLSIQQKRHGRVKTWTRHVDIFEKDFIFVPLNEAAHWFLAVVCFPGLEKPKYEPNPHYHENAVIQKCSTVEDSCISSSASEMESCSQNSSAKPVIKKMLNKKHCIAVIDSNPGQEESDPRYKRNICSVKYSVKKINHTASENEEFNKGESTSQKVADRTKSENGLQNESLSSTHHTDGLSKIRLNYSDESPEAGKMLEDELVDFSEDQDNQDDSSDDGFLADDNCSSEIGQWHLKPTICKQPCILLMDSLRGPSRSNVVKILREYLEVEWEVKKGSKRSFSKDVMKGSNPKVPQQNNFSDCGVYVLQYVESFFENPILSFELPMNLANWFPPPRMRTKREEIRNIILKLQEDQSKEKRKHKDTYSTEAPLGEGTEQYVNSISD
Chain of Caspase-3 (Homo sapiens) (P42574 28-227 limits assumed): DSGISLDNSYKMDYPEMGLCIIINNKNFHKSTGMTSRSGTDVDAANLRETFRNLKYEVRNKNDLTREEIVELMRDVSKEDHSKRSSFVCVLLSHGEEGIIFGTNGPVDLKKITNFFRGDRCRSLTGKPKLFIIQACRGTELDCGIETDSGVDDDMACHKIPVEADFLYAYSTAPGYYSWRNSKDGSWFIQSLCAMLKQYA
Chain of Sentrin-specific protease 7 (Homo sapiens) (Q9BQF6 706-1050 limits assumed): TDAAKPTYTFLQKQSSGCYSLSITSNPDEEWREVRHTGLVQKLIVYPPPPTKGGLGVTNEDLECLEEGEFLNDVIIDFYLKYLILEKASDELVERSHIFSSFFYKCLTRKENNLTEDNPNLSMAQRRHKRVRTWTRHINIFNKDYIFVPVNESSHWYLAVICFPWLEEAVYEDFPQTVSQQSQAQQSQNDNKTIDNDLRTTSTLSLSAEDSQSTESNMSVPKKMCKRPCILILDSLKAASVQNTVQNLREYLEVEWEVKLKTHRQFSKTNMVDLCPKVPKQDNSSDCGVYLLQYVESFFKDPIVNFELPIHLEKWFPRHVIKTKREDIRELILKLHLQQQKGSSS
Chain of Sentrin-specific protease 8 (Homo sapiens) (Q96LD8 whole entry, looked up): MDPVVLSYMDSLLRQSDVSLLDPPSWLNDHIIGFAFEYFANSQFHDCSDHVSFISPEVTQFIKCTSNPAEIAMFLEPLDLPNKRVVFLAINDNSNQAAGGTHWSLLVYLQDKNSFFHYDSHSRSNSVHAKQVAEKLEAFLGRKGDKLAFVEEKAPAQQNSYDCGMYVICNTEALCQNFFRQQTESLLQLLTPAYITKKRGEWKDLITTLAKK

COc1cccc(C(=O)Nc2nc3ccc(S(C)(=O)=O)cc3s2)c1
active: [2] 86.4% | [3] 98.9% | Caspase-3 (Homo sapiens) 89.2% | [4] 73.5%
inactive: [1] 4.4%

Cc1cc(NC(=O)c2ccc(F)cc2)ccc1NC(=O)c1ccco1
inactive: [4] 14.8%
active: [1] 78.9% | [2] 73.5% | [3] 93% | Caspase-3 (Homo sapiens) 88.6%

O=C(Nc1cccnc1Cl)c1cc(-c2ccccc2O)on1
inactive: [1] 8.6% | [2] 17.8% | [3] 16.2% | Caspase-3 (Homo sapiens) 8% | [4] 1.6%

Cc1cccc(NC(=O)COc2ccc(Br)cc2C)n1
inactive: [1] 1% | [2] 50% | [3] 7.4% | Caspase-3 (Homo sapiens) 20.8% | [4] 11.1%

COC(=O)c1ccc(NCC(=O)c2ccccc2)cc1
inactive: [1] 10.5%
active: [2] 97.3% | [3] 103% | Caspase-3 (Homo sapiens) 96% | [4] 60.5%

CCc1ccc(NC(=O)C(=O)NNC(=O)c2cccs2)cc1
inactive: [4] 5.2%
active: [1] 58.4% | [2] 73.4% | [3] 93.2% | Caspase-3 (Homo sapiens) 89.9%

COc1cccc(OCC(O)CNC(=O)c2oc3c(C)c(C)ccc3c2C)c1 (stereo not given)
inactive: [1] 5.2% | [2] -1.7% | [3] -2.1% | Caspase-3 (Homo sapiens) -3.9% | [4] -0.9%

Clc1ccc(Nc2ccc3ccccc3n2)cc1
active: [1] 87.7% | [2] 88.2% | [3] 97.8% | [4] 71.2%
inactive: Caspase-3 (Homo sapiens) 48.8%

O=c1c(-c2cccc(Cl)c2)c[nH]n1-c1ccccc1
active: [1] 63.9% | [2] 61.4% | [3] 80.8% | Caspase-3 (Homo sapiens) 76.2% | [4] 63.8%

N/C(=N\OC(=O)CCC1CCCCC1)c1ccccn1
active: [1] 88.5% | [2] 88.3% | [3] 98.2% | Caspase-3 (Homo sapiens) 90.7%
inactive: [4] 43.5%

O=C1C(=O)N(CCCN2CCOCC2)C(c2ccc([N+](=O)[O-])cc2)/C1=C(\O)c1ccc2c(c1)OCCO2 (stereo not given)
inactive: [1] -13.1% | [2] -8.9% | [3] -9% | Caspase-3 (Homo sapiens) -4.4% | [4] -12.5%

CCc1noc(C)c1C(=O)Nc1nc2ccc(OC)cc2s1
active: [3] 78.3% | Caspase-3 (Homo sapiens) 58.3%
inactive: [1] 45.2% | [2] 42.8% | [4] 19.6%

O=c1c2c(nc3cc(-c4cccc(Cl)c4)[nH]n13)CCCC2
inactive: [1] -9.4% | [2] 0% | [3] 21.5% | Caspase-3 (Homo sapiens) 41.6% | [4] -4.6%

O=C(/C=C/c1ccco1)Nc1ccc(Oc2ccccc2)cc1
active: [1] 51% | [2] 64.2% | [3] 89.4%
inactive: Caspase-3 (Homo sapiens) 40.7% | [4] 38.3%

Nc1ccc(-c2nnc(-c3ccc(-c4ccccc4)cc3)o2)cc1
inactive: [1] 11.8% | [2] 10.8% | [3] 32.4% | Caspase-3 (Homo sapiens) 6.5% | [4] -0.8%

CCOC(=O)/C(C#N)=C/c1ccc(N2CCCCC2)cc1
inactive: [1] 25.6% | [2] 34.1% | Caspase-3 (Homo sapiens) 30.2% | [4] 10.6%
active: [3] 65%

COc1ccc(C(=O)Nc2ccc3c(c2)OCO3)cc1OC
active: [2] 77.3% | [3] 93.5% | Caspase-3 (Homo sapiens) 91.3% | [4] 77.4%
inactive: [1] 8.9%

COc1ccc(/C=C/c2noc(-c3ccccc3OC(C)=O)n2)cc1
inactive: [4] 22.7%
active: [1] 55.1% | [2] 87.7% | [3] 94.5% | Caspase-3 (Homo sapiens) 77%

Cc1cccc(NC(=O)c2ccc3ccccc3n2)n1
active: [1] 76.6% | [2] 76.1% | [3] 93.6% | Caspase-3 (Homo sapiens) 65.2% | [4] 51.2%

CCCCOc1ccc(-c2nnc(-c3ccco3)o2)cc1
inactive: [1] 37.7% | [2] 44.6% | [3] 41.1% | Caspase-3 (Homo sapiens) 12.6% | [4] 2%

c1csc(-c2nc(-c3ccncc3)no2)c1
inactive: [1] 19.7% | [2] 47.2% | [4] 42.1%
active: [3] 83.4% | Caspase-3 (Homo sapiens) 80.4%

COCCN(CCOC)c1nc(N)c2c(N)nc3c(c2c1C#N)CC(=O)N3Cc1ccc(Cl)cc1
inactive: [1] -5.5% | [2] -0.6% | [3] 5.3% | Caspase-3 (Homo sapiens) 3.6% | [4] -3.7%

Cc1ccccc1Nc1nc(-c2cccnc2)cs1
active: [1] 70.3% | [2] 66.9% | [3] 86.9% | Caspase-3 (Homo sapiens) 52.8% | [4] 69.4%

O=C(OCC(=O)N1CCN(c2ccccc2)CC1)c1ccc([N+](=O)[O-])s1
active: [1] 64.2% | [2] 80.9%
inactive: [3] 25.4% | Caspase-3 (Homo sapiens) 8.3% | [4] -3.3%

Nc1ccc(-c2nnc(-c3ccccc3)o2)cc1
active: [1] 51.2% | [2] 51.4% | [3] 79.5% | Caspase-3 (Homo sapiens) 65.7%
inactive: [4] 35.7%
